PubChem BioAssay (Tox21)
Results filed as inconclusive are left out. Activity calls are given as the source filed them. Unless noted, calls follow the shape of the dose curve; as a rule, active = well fitted curve in the direction sought with a large enough effect in the repeat runs; inconclusive = weak or mixed curves; inactive = no such curve, though single readings can be large; an effect the other way counts as inactive or inconclusive.

Assays:
[1] = qHTS assay for small molecule agonists of the p53 signaling pathway (AID 651631; calls by dose curve; also: nearly all actives have a fitted effect of over 15% in size)
Outline: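 Testing took place in human colorectal HCT-116 cells with stable p53RE-driven beta-lactamase. After 16 h of compound exposure at 37 °C, a FRET substrate was added and fluorescence recorded 2 h later.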

[2] = qHTS assay for small molecules that induce genotoxicity in human embryonic kidney cells expressing luciferase-tagged ATAD5 (AID 651632); also: nearly all actives have a fitted effect of over 15% in size
Outline: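 Luminescent reporter readout, HEK293T ATAD5-luc line: 16 hr drug exposure (37C, 5% CO2) followed by Amplite, 30 min RT.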

[3] = qHTS assay for small molecule agonists of the p53 signaling pathway - cell viability (AID 651633; calls by dose curve; also: series mostly up to about 83 µM; nearly all actives have a fitted effect of over 30% in size)
Outline: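 p53RE-bla cells were treated with compound for 16 hours at 37 C. Cytotoxicity was then measured as CellTiter-Glo luminescence after 30 min at room temperature.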

[4] = qHTS assay for small molecules that induce genotoxicity in human embryonic kidney cells expressing luciferase-tagged ATAD5 - cell viability (AID 651634; calls by dose curve; also: nearly all actives have a fitted effect of over 25% in size)
Outline: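 Viability read: CellTiter-Fluor fluorescence, 30 min at 37C. Cells: HEK293T, luciferase-tagged ATAD5. Exposure: 15.5 hr, 37C, 5% CO2, compound or DMSO vehicle.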

[5] = qHTS assay for small molecule disruptors of the mitochondrial membrane potential - cell viability (AID 720634; calls by dose curve;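 also: human HepG2 liver cancer cells; series mostly up to about 83 µM; nearly all actives have a fitted effect of over 20% in size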)
Outline: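 HepG2, 1 hr compound, 37 C. ATP luminescence via CellTiter-Glo, 30 min RT, same well as m-MPI.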

[6] = qHTS assay for small molecule disruptors of the mitochondrial membrane potential (AID 720635)
Outline: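 HepG2 cells exposed to compound 1 hr at 37C, then Mito-MPS dye 30 min. Ratio read of aggregate (540/590 nm) versus monomer (490/535 nm) fluorescence.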

[7] = qHTS assay to test for compound auto fluorescence at 590 nm (red) in HepG2 cells (AID 720674)
Outline: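 Seeding: 2,000 HepG2 cells/well, MEM/10% FBS, overnight 37 C. Dosing: compound vs DMSO. Incubation: 1 hr, 37 C, 5% CO2. Read: fluorescence 540 ex/590 em, Rose Bengal sodium as red reference.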

[8] = qHTS assay to test for compound auto fluorescence at 535 nm (green) in HepG2 cells (AID 720675)
[9] = qHTS assay to test for compound auto fluorescence at 460 nm (blue) in HEK293 cells (AID 720678)
Outline: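 Intrinsic compound fluorescence is recorded in live HEK293 cultures after overnight incubation at 37C, 5% CO2, using excitation 405 nm and emission 460 nm. Values are referenced to triamterene.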

[10] = qHTS assay to test for compound auto fluorescence at 590 nm (red) in HEK293 cells (AID 720679)
Outline: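 Red autofluorescence, HEK293 cells: 2,000 cells/well; attach 4-5 hr 37C; add 23 nL cpd or DMSO; incubate o/n 37C 5% CO2; read Ex540/Em590; Rose Bengal sodium reference.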

[11] = qHTS assay to test for compound auto fluorescence at 535 nm (green) in HEK293 cells (AID 720680)
[12] = qHTS assay to test for compound auto fluorescence at 460 nm (blue) in HEK293 cell free culture (AID 720681)
Outline: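 Compounds were added to cell-free DMEM with 10% FBS and fluorescence read directly. The blue channel used 405 nm excitation and 460 nm emission, with triamterene as the reference fluorophore.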

[13] = qHTS assay to test for compound auto fluorescence at 535 nm (green) in HEK293 cell free culture (AID 720682)
Outline: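 DMEM + 10% FBS, cell-free; cpd or DMSO pinned in; Ex485/Em535 read; output as fluorescein-equivalent signal.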

[14] = qHTS assay to test for compound auto fluorescence at 590 nm (red) in HEK293 cell free culture (AID 720683)
Outline: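 Cell-free wells of DMEM with 10% FBS received compound, and intrinsic fluorescence was read at excitation/emission 540/590 nm. Values expressed as equivalence to Rose Bengal sodium.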

[15] = qHTS assay to test for compound auto fluorescence at 590 nm (red) in HepG2 cell free culture (AID 720684)
Outline: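 Compound was pinned into wells holding MEM with 10% FBS and no cells, and red fluorescence was read at Ex/Em 540/590 nm. Signal is expressed as auto fluorescence equivalency relative to Rose Bengal sodium.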

[16] = qHTS assay to test for compound auto fluorescence at 460 nm (blue) in HepG2 cell free culture (AID 720685)
Outline: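 Compound (23 nL) or DMSO pinned into cell-free MEM with 10% FBS; blue fluorescence read at 405/460 nm excitation/emission, expressed as auto-fluorescence equivalency to triamterene.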

[17] = qHTS assay to test for compound auto fluorescence at 535 nm (green) in HepG2 cell free culture (AID 720686)
[18] = qHTS assay to test for compound auto fluorescence at 460 nm (blue) in HepG2 cells (AID 720687)
Outline: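 HepG2 cells in MEM with 10% FBS, attached overnight at 37 C, were exposed to compound or DMSO for 1 hr at 37 C, 5% CO2. Blue fluorescence was read at 405/460 nm, with triamterene as reference fluorophore.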

[19] = target: Glucocorticoid receptor (Homo sapiens) (UniProt P04150); assay: qHTS assay to identify small molecule agonists of the glucocorticoid receptor (GR) signaling pathway (AID 720691; active = well fitted activation curve with a large enough effect in the signal ratio in the repeat runs, not every such curve was filed as active; the % refers to the signal ratio)
Chain of Glucocorticoid receptor (Homo sapiens) (P04150 whole entry, looked up): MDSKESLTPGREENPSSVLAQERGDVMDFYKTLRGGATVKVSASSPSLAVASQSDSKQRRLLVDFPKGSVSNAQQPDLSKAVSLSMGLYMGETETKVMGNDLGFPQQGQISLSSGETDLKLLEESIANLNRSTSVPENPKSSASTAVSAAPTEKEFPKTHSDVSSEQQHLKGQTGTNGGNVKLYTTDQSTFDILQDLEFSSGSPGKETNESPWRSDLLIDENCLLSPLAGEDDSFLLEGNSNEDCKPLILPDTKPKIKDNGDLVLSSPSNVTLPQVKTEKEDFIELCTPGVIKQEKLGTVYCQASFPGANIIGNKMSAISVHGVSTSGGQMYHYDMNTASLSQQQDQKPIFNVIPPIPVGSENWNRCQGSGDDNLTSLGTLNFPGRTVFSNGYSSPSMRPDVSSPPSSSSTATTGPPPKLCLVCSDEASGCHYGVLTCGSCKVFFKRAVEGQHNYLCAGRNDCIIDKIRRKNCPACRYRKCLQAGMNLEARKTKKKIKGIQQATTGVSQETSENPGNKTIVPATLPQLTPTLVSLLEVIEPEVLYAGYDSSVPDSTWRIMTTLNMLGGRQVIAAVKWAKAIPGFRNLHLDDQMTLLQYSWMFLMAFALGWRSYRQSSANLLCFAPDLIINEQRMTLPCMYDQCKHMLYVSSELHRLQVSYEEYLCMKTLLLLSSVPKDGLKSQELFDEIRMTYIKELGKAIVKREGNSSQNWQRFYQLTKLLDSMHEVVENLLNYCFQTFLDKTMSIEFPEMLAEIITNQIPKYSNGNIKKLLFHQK
Outline: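 qHTS in GR-bla HeLa cells: 4 h settling at 37 C/5% CO2, 18 h compound incubation at 37 C, 2 h LiveBLAzer B/G FRET substrate at room temperature, fluorescence intensity measured.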

[20] = target: Glucocorticoid receptor (Homo sapiens) (UniProt P04150); assay: qHTS assay to identify small molecule antagonists of the glucocorticoid receptor (GR) signaling pathway (AID 720692; active = well fitted inhibition curve with a large enough effect in the signal ratio in the repeat runs, not every such curve was filed as active; the % refers to the signal ratio)
Outline: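 Inhibition of glucocorticoid signalling is measured in HeLa cells with a GRE-controlled beta-lactamase reporter; cells are co-treated with compound and 5 nM dexamethasone (final) for 18 h before FRET substrate readout.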
% is scaled to controls: 0 for no effect and ±100 for the full control effect.

CC(C)(O)C(=O)c1ccc(OCCO)cc1
inactive: Potency [1] | Potency [2] | Potency [3] | Potency [4] | Potency [5] | Potency [6] | outcome [7] | outcome [8] | Potency [9] | outcome [10] | outcome [11] | Potency [12] | outcome [13] | outcome [14] | outcome [15] | Potency [16] | outcome [17] | Potency [18] | Potency [19] | Potency [20]

O=C1C(CCS(=O)c2ccccc2)C(=O)N(c2ccccc2)N1c1ccccc1 (stereo not drawn)
inactive: Potency [1] | Potency [2] | Potency [3] | Potency [4] | Potency [5] | Potency [6] | fluorescence, relative to Rose Bengal [7] -0.0311% [at 18.6 µM] | fluorescence, % of fluorescein control [8] -0.114% [at 18.6 µM] | fluorescence, % of triamterene [9] -0.0077% [at 18.6 µM] | fluorescence, % of fluorescent control [10] 0.179% [at 18.6 µM] | fluorescence, % of fluorescein [11] -0.11% [at 18.6 µM] | fluorescence, % of fluorescent control [12] 0.0823% [at 18.6 µM] | activity change [13] 0.112% [at 18.6 µM] | fluorescence, % of fluorescent control [14] 0.107% [at 18.6 µM] | fluorescence, % of Rose Bengal [15] -0.0469% [at 18.6 µM] | fluorescence, % of fluorescent control [16] -0.0192% [at 18.6 µM] | fluorescence, % of fluorescein control [17] -0.0165% [at 18.6 µM] | fluorescence, % of fluorescent control [18] -0.182% [at 18.6 µM] | Potency [19] | Potency [20]

CCCCCCCCCCCl
inactive: Potency [1] | Potency [2] | Potency [3] | Potency [4] | Potency [5] | Potency [6] | outcome [7] | outcome [8] | Potency [9] | outcome [10] | outcome [11] | Potency [12] | outcome [13] | outcome [14] | outcome [15] | Potency [16] | outcome [17] | Potency [18] | Potency [19]

CC(=O)O[C@H](CC(=O)[O-])C[N+](C)(C)C
inactive: Potency [1] | Potency [2] | Potency [3] | Potency [4] | Potency [5] | Potency [6] | outcome [7] | outcome [8] | Potency [9] | outcome [10] | outcome [11] | Potency [12] | outcome [13] | outcome [14] | outcome [15] | Potency [16] | outcome [17] | Potency [18] | Potency [19] | Potency [20]

O=S(=O)(O)c1ccccc1O
inactive: Potency [1] | Potency [2] | Potency [3] | Potency [4] | Potency [5] | Potency [6] | outcome [7] | outcome [8] | Potency [9] | outcome [10] | outcome [11] | Potency [12] | outcome [13] | outcome [14] | outcome [15] | Potency [16] | outcome [17] | Potency [18] | Potency [19] | Potency [20]

C=C(C)C1CC=C(C)C(O)C1 (stereo not drawn)
inactive: Potency [1] | Potency [2] | Potency [3] | Potency [4] | Potency [5] | Potency [6] | outcome [7] | outcome [8] | Potency [9] | outcome [10] | outcome [11] | Potency [12] | outcome [13] | outcome [14] | outcome [15] | Potency [16] | outcome [17] | Potency [18] | Potency [19]
